Experimental data taken from PubChem BioAssay AID1159580 (chemical genetic matrix, 2015).
Among all 5,500 compounds or so, about 2,000 (36%) were called active. Inconclusive results (about 18%) are left out. Cut-off read from the data, not from the text of the source: active = normalized growth mostly below about 0.91 (no sharp cut-off); inconclusive = no clear call, values can overlap the other calls; inactive = mostly above about 0.92. The list shows a part of the results.

Assay: chemical genetic growth profiling, strain panel (AID 1159580);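 note: tested at 20 µM; growth read once vehicle control cultures reached saturation at 30 °C; 1 = growth at the plate median or of vehicle wells; lower values mean less growth of the strain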
Settings: growth OD
[1] = S. cerevisiae deletion strains, locus YAR019C, strain CDC15, stronger effect = lower value
[2] = S. cerevisiae deletion strains, locus YBL105C, strain PKC1, stronger effect = lower value
[3] = S. cerevisiae deletion strains, locus YBR135W, strain CKS1, stronger effect = lower value
[4] = S. cerevisiae deletion strains, locus YBR136W, strain MEC1, stronger effect = lower value
[5] = S. cerevisiae deletion strains, locus YBR160W, strain CDC28, stronger effect = lower value
[6] = S. cerevisiae deletion strains, locus YDL017W, strain CDC7, stronger effect = lower value
[7] = S. cerevisiae deletion strains, locus YDL028C, strain MPS1, stronger effect = lower value
[8] = S. cerevisiae deletion strains, locus YDL101C, strain DUN1, stronger effect = lower value
[9] = S. cerevisiae deletion strains, locus YDL108W, strain KIN28, stronger effect = lower value
[10] = S. cerevisiae deletion strains, locus YDL132W, strain cdc53, stronger effect = lower value
[11] = S. cerevisiae deletion strains, locus YDL214C, strain PRR2, stronger effect = lower value
[12] = S. cerevisiae deletion strains, locus YDR052C, strain DBF4, stronger effect = lower value
[13] = S. cerevisiae deletion strains, locus YDR054C, strain cdc34, stronger effect = lower value
[14] = S. cerevisiae deletion strains, locus YDR226W, strain ADK1, stronger effect = lower value
[15] = S. cerevisiae deletion strains, locus YDR477W, strain SNF1, stronger effect = lower value
[16] = S. cerevisiae deletion strains, locus YER123W, strain YCK3, stronger effect = lower value
[17] = S. cerevisiae deletion strains, locus YER133W, strain GLC7, stronger effect = lower value
[18] = S. cerevisiae deletion strains, locus YFL009W, strain cdc4, stronger effect = lower value
[19] = S. cerevisiae deletion strains, locus YFL029C, strain CAK1, stronger effect = lower value
[20] = S. cerevisiae deletion strains, locus YFR003C, strain YPI1, stronger effect = lower value
[21] = S. cerevisiae deletion strains, locus YFR019W, strain FAB1, stronger effect = lower value
[22] = S. cerevisiae deletion strains, locus YFR028C, strain CDC14, stronger effect = lower value
[23] = S. cerevisiae deletion strains, locus YGR040W, strain KSS1, stronger effect = lower value
[24] = S. cerevisiae deletion strains, locus YGR052W, strain FMP48, stronger effect = lower value
[25] = S. cerevisiae deletion strains, locus YGR092W, strain DBF2, stronger effect = lower value
[26] = S. cerevisiae deletion strains, locus YHR030C, strain SLT2, stronger effect = lower value
[27] = S. cerevisiae deletion strains, locus YHR079C, strain IRE1, stronger effect = lower value
[28] = S. cerevisiae deletion strains, locus YHR082C, strain KSP1, stronger effect = lower value
[29] = S. cerevisiae deletion strains, locus YHR205W, strain SCH9, stronger effect = lower value
[30] = S. cerevisiae deletion strains, locus YIL147C, strain SLN1, stronger effect = lower value
[31] = S. cerevisiae deletion strains, locus YJL095W, strain BCK1, stronger effect = lower value
[32] = S. cerevisiae deletion strains, locus YJL128C, strain PBS2, stronger effect = lower value
[33] = S. cerevisiae deletion strains, locus YJL157C, strain FAR1, stronger effect = lower value
[34] = S. cerevisiae deletion strains, locus YJR016C, strain ILV3, stronger effect = lower value
[35] = S. cerevisiae deletion strains, locus YJR066W, strain TOR1 (second series), stronger effect = lower value
[36] = S. cerevisiae deletion strains, locus YJR066W, strain TOR1, stronger effect = lower value
[37] = S. cerevisiae deletion strains, locus YKL048C, strain ELM1, stronger effect = lower value
[38] = S. cerevisiae deletion strains, locus YKL067W, strain YNK1, stronger effect = lower value
[39] = S. cerevisiae deletion strains, locus YKL101W, strain HSL1, stronger effect = lower value
[40] = S. cerevisiae deletion strains, locus YKL193C, strain SDS22, stronger effect = lower value
[41] = S. cerevisiae deletion strains, locus YKL203C, strain TOR2, stronger effect = lower value
[42] = S. cerevisiae deletion strains, locus YLR113W, strain HOG1, stronger effect = lower value
[43] = S. cerevisiae deletion strains, locus YLR133W, strain CKI1, stronger effect = lower value
[44] = S. cerevisiae deletion strains, locus YLR403W, strain SFP1, stronger effect = lower value
[45] = S. cerevisiae deletion strains, locus YML070W, strain DAK1, stronger effect = lower value
[46] = S. cerevisiae deletion strains, locus YMR001C, strain CDC5, stronger effect = lower value
[47] = S. cerevisiae deletion strains, locus YMR205C, strain PFK2 (second series), stronger effect = lower value
[48] = S. cerevisiae deletion strains, locus YMR277W, strain FCP1, stronger effect = lower value
[49] = S. cerevisiae deletion strains, locus YNL006W, strain LST8, stronger effect = lower value
[50] = S. cerevisiae deletion strains, locus YNL020C, strain ARK1, stronger effect = lower value
[51] = S. cerevisiae deletion strains, locus YNL161W, strain CBK1, stronger effect = lower value
[52] = S. cerevisiae deletion strains, locus YNL183C, strain NPR1, stronger effect = lower value
[53] = S. cerevisiae deletion strains, locus YNL207W, strain RIO2, stronger effect = lower value
[54] = S. cerevisiae deletion strains, locus YNL222W, strain SSU72, stronger effect = lower value
[55] = S. cerevisiae deletion strains, locus YNL307C, strain MCK1 (second series), stronger effect = lower value
[56] = S. cerevisiae deletion strains, locus YOL078W, strain AVO1, stronger effect = lower value
[57] = S. cerevisiae deletion strains, locus YOL136C, strain PFK27, stronger effect = lower value
[58] = S. cerevisiae deletion strains, locus YOR061W, strain CKA2, stronger effect = lower value
[59] = S. cerevisiae deletion strains, locus YOR119C, strain RIO1, stronger effect = lower value
[60] = S. cerevisiae deletion strains, locus YOR231W, strain MKK1, stronger effect = lower value
[61] = S. cerevisiae deletion strains, locus YOR329C, strain SCD5, stronger effect = lower value
[62] = S. cerevisiae deletion strains, locus YPL031C, strain PHO85, stronger effect = lower value
[63] = S. cerevisiae deletion strains, locus YPL153C, strain RAD53, stronger effect = lower value
[64] = S. cerevisiae deletion strains, locus YPL204W, strain HRR25, stronger effect = lower value
[65] = S. cerevisiae deletion strains, locus YPL209C, strain IPL1, stronger effect = lower value
[66] = S. cerevisiae deletion strains, locus YPL256C, strain CLN2, stronger effect = lower value
[67] = S. cerevisiae deletion strains, locus YPR025C, strain CCL1, stronger effect = lower value
[68] = S. cerevisiae deletion strains, locus YPR106W, strain ISR1, stronger effect = lower value
[69] = S. cerevisiae deletion strains, locus YPR111W, strain DBF20, stronger effect = lower value
[70] = S. cerevisiae deletion strains, strain NNK1, stronger effect = lower value
[71] = S. cerevisiae deletion strains, strain TSCII, stronger effect = lower value

Measured: normalized growth

N#C/C(=N/Nc1ccc(F)cc1)S(=O)(=O)c1ccc(Cl)cc1
inactive: [1] 0.976 | [2] 0.97 | [3] 0.965 | [4] 0.969 | [5] 0.965 | [6] 0.972 | [7] 0.971 | [8] 0.974 | [9] 0.957 | [10] 0.966 | [11] 0.94 | [12] 0.964 | [13] 0.976 | [14] 0.963 | [15] 0.961 | [16] 0.922 | [17] 0.968 | [18] 0.978 | [19] 0.973 | [20] 0.974 | [21] 0.912 | [22] 0.959 | [23] 0.94 | [24] 0.952 | [25] 0.912 | [26] 0.982 | [27] 0.993 | [28] 0.994 | [29] 0.907 | [30] 0.976 | [31] 0.926 | [32] 0.942 | [33] 0.953 | [34] 0.977 | [35] 0.924 | [36] 0.996 | [37] 0.932 | [38] 0.96 | [39] 0.93 | [40] 0.978 | [41] 0.99 | [42] 0.941 | [43] 0.942 | [44] 0.899 | [45] 0.939 | [46] 0.975 | [47] 0.96 | [48] 0.979 | [49] 0.989 | [50] 0.946 | [51] 0.966 | [52] 0.988 | [53] 0.969 | [54] 0.977 | [55] 0.912 | [56] 0.97 | [57] 0.905 | [58] 0.979 | [59] 0.998 | [60] 0.953 | [61] 0.975 | [62] 0.954 | [63] 0.956 | [64] 0.904 | [65] 0.975 | [66] 1.01 | [67] 0.974 | [68] 0.975 | [69] 0.969 | [70] 0.972 | [71] 0.966

C/C(=C\C(=O)Nc1ccc(F)cc1)Nc1ccc(F)cc1
inactive: S. cerevisiae deletion strains, locus YAL013W, strain DEP1, stronger effect = lower value 1 | S. cerevisiae deletion strains, locus YBR229C, strain ROT2, stronger effect = lower value 1.01 | S. cerevisiae deletion strains, locus YCL061C, strain MRC1, stronger effect = lower value 1.04 | [8] 1.05 | S. cerevisiae deletion strains, locus YDR150W, strain NUM1, stronger effect = lower value 1.04 | S. cerevisiae deletion strains, locus YEL061C, strain CIN8, stronger effect = lower value 0.973 | S. cerevisiae deletion strains, locus YGR078C, strain PAC10, stronger effect = lower value 1.03 | S. cerevisiae deletion strains, locus YGR229C, strain SMI1, stronger effect = lower value 0.979 | [26] 1.02 | S. cerevisiae deletion strains, locus YHR087W, strain rtc3, stronger effect = lower value 0.971 | S. cerevisiae deletion strains, locus YJR043C, strain POL32, stronger effect = lower value 1.02 | S. cerevisiae deletion strains, locus YJR075W, strain HOC1, stronger effect = lower value 1 | S. cerevisiae deletion strains, locus YKL190W, strain CNB1, stronger effect = lower value 1.01 | S. cerevisiae deletion strains, locus YLR039C, strain RIC1, stronger effect = lower value 1.05 | S. cerevisiae deletion strains, locus YLR058C, strain SHM2 (second series), stronger effect = lower value 0.998 | S. cerevisiae deletion strains, locus YLR085C, strain ARP6, stronger effect = lower value 0.975 | S. cerevisiae deletion strains, locus YLR262C, strain YPT6, stronger effect = lower value 0.989 | S. cerevisiae deletion strains, locus YML094W, strain GIM5, stronger effect = lower value 0.982 | S. cerevisiae deletion strains, locus YMR219W, strain ESC1, stronger effect = lower value 1 | S. cerevisiae deletion strains, locus YMR263W, strain SAP30, stronger effect = lower value 1.01 | S. cerevisiae deletion strains, locus YNL153C, strain GIM3, stronger effect = lower value 1.04 | S. cerevisiae deletion strains, locus YNL298W, strain CLA4 (second series), stronger effect = lower value 1 | S. cerevisiae deletion strains, locus YNL322C, strain KRE1, stronger effect = lower value 1 | S. cerevisiae deletion strains, locus YNR030W, strain Alg12, stronger effect = lower value 1 | S. cerevisiae deletion strains, locus YOL006C, strain TOP1, stronger effect = lower value 1.04 | S. cerevisiae deletion strains, locus YPL055C, strain LGE1, stronger effect = lower value 0.976 | S. cerevisiae deletion strains, locus YPL241C, strain CIN2, stronger effect = lower value 0.999 | S. cerevisiae deletion strains, locus YPR135W, strain CTF4, stronger effect = lower value 1.05 | S. cerevisiae strains, strain wild type, stronger effect = lower value 1

N#C/C(=N/Nc1ccccc1)C(=O)c1ccccc1OC(F)(F)F
active: [26] 0.841 | [42] 0.816
inactive: [1] 0.922 | [2] 0.912 | [3] 0.91 | [4] 0.917 | [5] 0.916 | [6] 0.918 | [7] 0.918 | [8] 0.93 | [9] 0.912 | [10] 0.909 | [11] 0.877 | [12] 0.928 | [13] 0.922 | [14] 0.901 | [15] 0.88 | [16] 0.831 | [17] 0.898 | [18] 0.91 | [19] 0.919 | [20] 0.918 | [21] 0.903 | [22] 0.906 | [23] 0.853 | [24] 0.883 | [25] 0.797 | [27] 0.853 | [28] 0.9 | [29] 0.901 | [30] 0.912 | [31] 0.891 | [32] 0.89 | [33] 0.883 | [34] 0.918 | [35] 0.879 | [36] 0.885 | [37] 0.883 | [38] 0.895 | [39] 0.876 | [40] 0.919 | [41] 0.913 | [43] 0.87 | [44] 0.837 | [45] 0.879 | [46] 0.92 | [47] 0.91 | [48] 0.912 | [49] 0.915 | [50] 0.866 | [51] 0.915 | [52] 0.92 | [53] 0.905 | [54] 0.913 | [55] 0.893 | [56] 0.913 | [57] 0.845 | [58] 0.885 | [59] 0.909 | [60] 0.857 | [61] 0.922 | [62] 0.842 | [63] 0.882 | [64] 0.802 | [65] 0.915 | [66] 0.881 | [67] 0.919 | [68] 0.926 | [69] 0.904 | [70] 0.914 | [71] 0.902
